Where “and” joins values, the source holds several entries; their conditions need not be identical. Equal values may be shown once. The whole screen tested about 220,000 compounds, of which about 530 (0.24%) were called active. The sample holds actives, similar compounds and a random draw of the others, so the mix is not that of the screen. Cut-off read from the data, not from the text of the source: active = inhibition above about 13%; inconclusive = no clear call, values can overlap the other calls; inactive = below that. Measured potencies and affinities stand elsewhere.
Target: Bifunctional protein GlmU (Mycobacterium tuberculosis (strain ATCC 25618 / H37Rv)) (UniProt P9WMN3)
Test: inhibition of mycobacterial GlmU enzyme – biochemical, glucosamine-1-phosphate acetyltransferase (AID 1376);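 note: 0% = complete reaction with vehicle and 100% = reaction without substrate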
Conditions: M. tuberculosis GlmU acetyltransferase enzyme assay; active compounds read high;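 tested at 30 µM in the primary screen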

Bifunctional protein GlmU (Mycobacterium tuberculosis (strain ATCC 25618 / H37Rv)), sequence (P9WMN3 whole entry, looked up): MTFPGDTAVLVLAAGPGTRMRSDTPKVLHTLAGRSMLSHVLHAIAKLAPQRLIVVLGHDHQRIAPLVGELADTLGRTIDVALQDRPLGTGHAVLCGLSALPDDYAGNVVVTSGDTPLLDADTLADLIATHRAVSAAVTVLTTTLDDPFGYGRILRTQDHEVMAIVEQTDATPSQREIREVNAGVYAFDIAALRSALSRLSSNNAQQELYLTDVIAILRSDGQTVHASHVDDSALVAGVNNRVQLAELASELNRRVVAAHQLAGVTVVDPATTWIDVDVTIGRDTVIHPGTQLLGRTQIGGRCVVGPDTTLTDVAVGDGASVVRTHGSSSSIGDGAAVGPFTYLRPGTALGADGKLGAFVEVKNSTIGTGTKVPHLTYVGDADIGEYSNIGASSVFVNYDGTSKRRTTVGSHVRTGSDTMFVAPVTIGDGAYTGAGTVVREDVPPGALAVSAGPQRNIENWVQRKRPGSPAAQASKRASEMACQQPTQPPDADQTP

Row | SMILES | inhibition
1 | N#Cc1cccc(C#N)c1N1CCC(C#N)CC1 | -4.3% (inactive)
2 | Cc1ccc(S(=O)(=O)C(C#N)c2nc3ccccc3nc2OCCO)cc1 (stereo unspecified) | 2.66% (inactive)
3 | Cc1ccc2c(C(=O)CN3CCOCC3)c(C)[nH]c2c1 | 2.67% (inactive)
4 | Clc1cccc(/C=N/Nc2ncnc3ccccc23)c1 | 14.7% (active)
5 | O=C(O)c1ccc2c(c1Sc1ccccc1)C(=O)c1ccccc1C2=O | 7.96% (inactive)
6 | C/C=C(/C)C(=O)Nc1cccc(C2=NOC3(C2)C[C@@H](C(N)=O)N(C(=O)CC(c2ccccc2)c2ccccc2)C3)c1 (stereo partly specified) | 2.91% (inactive)
7 | CCN(CC)C(=O)CSc1nc2ccccc2c(=O)n1CC | -0.44% (inactive)
8 | COC(=O)Cc1c(O)ccn(Cc2ccc3c(c2)OCO3)c1=O | -0.24% (inactive)
9 | CCc1c(C)sc(NC(=O)c2ccco2)c1C(=O)N1CCCCC1 | 0.95% (inactive)
10 | CS(=O)(=O)N(CC(=O)Nc1ccc(F)cc1F)c1cccc([N+](=O)[O-])c1 | 14.6% (active)
11 | Cc1ccc(C)c(/C(O)=C2\C(=O)C(=O)N(CCCn3ccnc3)C2c2ccncc2)c1 (stereo unspecified) | -3.1% (inactive)
12 | O=C(O)C1Nc2c(C(=O)N3CCOCC3)cccc2C2C=CCC12 (stereo unspecified) | 1.95% (inactive)
13 | CC1(C)CC(=O)C2=C(C1)N(CCN1CCOCC1)C1=C(C(=O)CC(C)(C)C1)C2c1ccc(Cl)c([N+](=O)[O-])c1 | 4.94% (inactive)
14 | Cc1cc(/C=C2/C(=N)N3C(c4ccccc4)=CSC3=NC2=O)c(C)n1-c1ccccc1 | -4.29% (inactive)
15 | COCCCNC(=O)/C(C#N)=C/c1ccc(OCC(=O)O)c(OC)c1 | 13.8% (active)
16 | CC(=O)Oc1ccccc1N(C(C)=O)S(=O)(=O)c1cccc([N+](=O)[O-])c1 | 2.75% (inactive)
17 | Cc1nn(C)cc1/C=C1\SC(=S)NC1=O | 4.22% (inactive)
18 | COc1ccc(OC)c(NC(=O)CCN2CCCCCC2)c1 | -10.2% (inactive)
19 | CCCCCNC(=O)c1ccc2c(=O)[nH]c3c(C(=O)NCC4CCCO4)sc(=S)n3c2c1 (stereo unspecified) | -1.14% (inactive) and 8.81% (inactive)

Row | SMILES | inhibition
20 | Cc1ccc(C2=CSC3=NS(=O)(=O)CCN23)cc1 | -2.55% (inactive)
21 | Cn1c(=O)n(C)c2cc(NC(=O)c3ccccc3[N+](=O)[O-])c(Br)cc21 | -4.22% (inactive)
22 | CCO/C(C)=C1/SC(=S)NC1=O | -6.59% (inactive)
23 | O=C1CSC(=S)N1/N=C/c1ccc(O)c([N+](=O)[O-])c1 | 55.6% (active)
24 | CN(C)C(=S)NC(C)(C)C | 1.31% (inactive)
25 | O=C(CSc1nnc(-c2cccs2)n1-c1ccccc1)NCc1ccc2c(c1)OCO2 | 4.61% (inactive)
26 | COc1cc(NC(=O)c2cccs2)c(C(=O)OCC(=O)c2cc(C)n(-c3ccc(F)cc3)c2C)cc1OC | 3.27% (inactive)
27 | Cc1coc(NC(=O)CSc2nc(-c3ccncc3)cc(C(F)(F)F)c2C#N)n1 | -2.15% (inactive)
28 | Cc1ccc(N2CCN(C(=O)Nc3cccc([N+](=O)[O-])c3)CC2C)cc1 (stereo unspecified) | 5.55% (inactive)
29 | N#C/C(=C/c1ccncc1)c1nc2ccccc2s1 | -6.23% (inactive)
30 | CCSc1nc2ccccc2c(=O)n1C1CCOC(C)(C)C1 (stereo unspecified) | 7.35% (inactive)
31 | COc1cc(NC(=O)CCCSc2nc(-c3ccco3)cc(C(F)(F)F)n2)cc(OC)c1OC | -3.07% (inactive)
32 | O=C(O)Cn1nc(-c2ccccc2)oc1=O | 12.9% (active)
33 | O=C(NC1(C(F)(F)F)NC(=O)N(c2ccc(F)cc2)C1=O)c1cccs1 (stereo unspecified) | -0.58% (inactive)
34 | O=C(CSC1CN(C(c2ccccc2)c2ccccc2)C1)N/N=C/c1ccccc1 | 1.05% (inactive)
35 | O=C(NCc1ccccc1Cl)c1ccc(-c2ccccc2)cc1 | -4.31% (inactive)
36 | N#Cc1c(Nc2ccccc2)s[nH]c1=O | 14.2% (active)
37 | CS(=O)(=O)N1CCC(C(=O)Nc2ccc(C(F)(F)F)cc2)CC1 | -0.68% (inactive)
38 | O=C1c2ccccc2C(=O)N1/N=C/c1ccc(O)c(O)c1O | 10.8% (inactive)

Row | SMILES | inhibition
39 | CCN(CCNC(=O)Cn1cc2c(n1)CCCC2)c1ccccc1 | -0.86% (inactive)
40 | O=C(CN(CC1CCCO1)C(=O)CNS(=O)(=O)c1ccc(Cl)cc1)NCC1CCCO1 (stereo unspecified) | -2.4% (inactive)
41 | CC(C)(C)NCC(O)Cn1cc(C=O)c2ccccc21 (stereo unspecified) | 1.11% (inactive)
42 | CCC(c1c(C)[nH]oc1=O)c1c(C)[nH]oc1=O | 13.4% (active)
43 | S=c1[nH]nc(-c2ccncc2)n1/N=C/C=C/c1ccco1 | 13.6% (active)
44 | CC1CN(C(=O)c2ccncc2)CC(C)O1 (stereo unspecified) | 2.56% (inactive)
45 | CCOC(=O)c1[nH]c2ccc(OC)cc2c1NC(=O)c1ccc2c(c1)OCO2 | -4.48% (inactive)
46 | O=[N+]([O-])c1ccc(NCc2ccccc2)c2nonc12 | 0.67% (inactive)
47 | CCOC(=O)c1c(NC(=O)CN2CCCCC2)sc(CN(C)C)c1-c1ccccc1 | -2.86% (inactive)
48 | COc1cc(CNCCN(C)C)c(Br)cc1OCC(=O)NCc1ccccc1 | -1.96% (inactive)
49 | O=C1/C(=C/C=C/c2ccco2)SC(=S)N1c1ccc(O)cc1 | 7.16% (inactive)
50 | COc1ccc(CNC(=O)Nc2ccc3c(c2)N(C)C(=O)CS3)cc1 | -4.33% (inactive)
51 | CCOC(=O)CNC(=O)CSc1nc2sc(C)c(C)c2c(=O)n1C | 15% (active)
52 | CC(C)(C)NC(=O)NC(=O)COC(=O)c1ccc2c(c1)S(=O)(=O)N=C1CCCCCN12 | -5.9% (inactive)
53 | CC(C)OC(=O)CSc1nc(N)c(C#N)c(-c2ccco2)c1C#N | -3.1% (inactive)
54 | Nc1ncc(N=Nc2cc(C(=O)O)ccc2Cl)s1 | 13.8% (active)
55 | COC(=O)c1ccc(S(=O)(=O)NCc2ccccn2)n1C | -0.35% (inactive)
56 | O=C(/C=C/c1ccco1)NC(=S)Nc1cc(-c2nc3ccccc3s2)ccc1Cl | 13% (active)
